Calls of active or inactive are those of the source.
Assays:
[1] = E. coli DRC41 culture turbidity changes, primary screen, E. coli filamentation inducer project, strain DRC41, OD650, 48 h (AID 1152);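 further: E. coli MC1000 strain DRC41 lacking acrAB efflux pump and sulA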; conditions: E. coli DRC41 (acrAB sulA), higher = more signal, called active from +8 up or from −8 down
[2] = small-molecule binders of probe aLefty1, primary screen, biochemical, small-molecule microarray, 635/667 nm fluorescence (AID 1153); conditions: higher = more signal;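 further: score merges spot fluorescence with signal-to-noise ratio from the scanned slide images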
[3] = PSAC antagonists in infected red cells, primary screen, cell-based, P. falciparum Indochina, OD700, 1 h (AID 1154); conditions: P. falciparum Indochina infected RBC osmotic lysis, higher = more signal, called active from +8 up or from −8 down
[4] = PSAC antagonists in infected red cells, primary screen, cell-based, P. falciparum Indochina, OD700, 2 h (AID 1155);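 further: lysis reports solute entry through the parasite surface anion channel PSAC; channel blockers reduce lysis of infected cells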; conditions: P. falciparum Indochina infected erythrocytes, osmotic lysis OD700; higher = more signal, called active from +8 up or from −8 down
[5] = osmotic lysis modulators in infected erythrocytes, primary screen, PSAC antagonist project, cell-based, P. falciparum Indochina, OD700, 3 h (AID 1156); conditions: higher = more signal, called active from +8 up or from −8 down
[6] = PSAC antagonists in infected red cells, primary screen, cell-based, P. falciparum Indochina, OD700, 18 h (AID 1157); conditions: P. falciparum Indochina infected erythrocytes, osmotic lysis OD700, 18 h; higher = more signal, called active from +8 up or from −8 down
[7] = modulators of S6 phosphorylation in cells, primary screen, cell-based, A549, cytoblot, luminescence, serum-stimulated (AID 1158); conditions: A549 phospho-S6 cytoblot, 5 h, higher = more signal;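 further: serum-stimulated A549 lung adenocarcinoma cells; signal is phosphorylated S6 detected by cytoblot immunostaining with HRP secondary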
[8] = target: NADPH oxidase 2 (Homo sapiens) (UniProt P04839); assay: NOX2-dependent H2O2 signal modulators, primary screen, NOX inhibitor project, cell-based, HEK293-NOX2, PMA-stimulated, Amplex Red fluorescence (AID 1159); conditions: 45 min, higher = more signal, called active from +8 up or from −8 down; further: test concentration not given here
NADPH oxidase 2 (Homo sapiens), sequence (P04839 whole entry, looked up): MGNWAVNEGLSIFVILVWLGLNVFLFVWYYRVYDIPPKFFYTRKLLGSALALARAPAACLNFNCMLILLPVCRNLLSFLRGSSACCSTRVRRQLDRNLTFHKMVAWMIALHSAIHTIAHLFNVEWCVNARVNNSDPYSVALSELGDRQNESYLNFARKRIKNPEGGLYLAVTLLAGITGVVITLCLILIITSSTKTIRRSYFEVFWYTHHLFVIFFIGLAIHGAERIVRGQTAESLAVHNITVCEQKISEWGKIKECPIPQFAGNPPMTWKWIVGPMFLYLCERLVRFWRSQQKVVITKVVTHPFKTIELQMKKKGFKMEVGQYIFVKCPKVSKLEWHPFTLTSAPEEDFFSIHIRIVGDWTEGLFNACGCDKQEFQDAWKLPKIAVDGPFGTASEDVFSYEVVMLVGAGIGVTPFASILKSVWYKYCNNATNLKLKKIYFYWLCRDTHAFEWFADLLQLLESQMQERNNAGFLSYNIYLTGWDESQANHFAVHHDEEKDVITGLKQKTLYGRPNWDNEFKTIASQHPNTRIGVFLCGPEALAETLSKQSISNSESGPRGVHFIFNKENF

[9] = target: NADPH oxidase 4 (Homo sapiens) (UniProt Q9NPH5); assay: NOX4-dependent H2O2 signal modulators, primary screen, NOX inhibitor project, cell-based, HEK293-NOX4, tetracycline-induced, Amplex Red fluorescence (AID 1160); conditions: 45 min, higher = more signal, called active from +8 up or from −8 down
NADPH oxidase 4 (Homo sapiens), sequence (Q9NPH5 whole entry, looked up): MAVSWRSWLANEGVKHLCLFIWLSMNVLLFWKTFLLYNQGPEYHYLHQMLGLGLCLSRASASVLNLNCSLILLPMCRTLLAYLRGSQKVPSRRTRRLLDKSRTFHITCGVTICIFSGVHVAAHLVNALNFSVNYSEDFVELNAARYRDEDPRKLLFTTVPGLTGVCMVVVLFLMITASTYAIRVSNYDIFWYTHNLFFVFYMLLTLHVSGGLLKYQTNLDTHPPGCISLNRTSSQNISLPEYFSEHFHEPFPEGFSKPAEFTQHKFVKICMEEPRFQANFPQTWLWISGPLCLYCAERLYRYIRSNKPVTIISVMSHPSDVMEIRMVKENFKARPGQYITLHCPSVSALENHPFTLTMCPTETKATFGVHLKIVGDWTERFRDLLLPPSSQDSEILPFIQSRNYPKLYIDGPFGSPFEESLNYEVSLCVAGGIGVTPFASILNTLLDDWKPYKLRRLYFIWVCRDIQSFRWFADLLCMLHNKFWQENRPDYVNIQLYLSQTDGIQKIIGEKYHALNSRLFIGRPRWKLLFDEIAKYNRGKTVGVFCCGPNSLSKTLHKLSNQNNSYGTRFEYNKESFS

[10] = target: NADPH oxidase 5 (Homo sapiens) (UniProt Q96PH1); assay: NOX5-dependent H2O2 signal modulators, primary screen, NOX inhibitor project, cell-based, HEK293-NOX5, Amplex Red fluorescence (AID 1161); conditions: HEK293-NOX5, ionomycin, 45 min, higher = more signal
NADPH oxidase 5 (Homo sapiens), sequence (Q96PH1 whole entry, looked up): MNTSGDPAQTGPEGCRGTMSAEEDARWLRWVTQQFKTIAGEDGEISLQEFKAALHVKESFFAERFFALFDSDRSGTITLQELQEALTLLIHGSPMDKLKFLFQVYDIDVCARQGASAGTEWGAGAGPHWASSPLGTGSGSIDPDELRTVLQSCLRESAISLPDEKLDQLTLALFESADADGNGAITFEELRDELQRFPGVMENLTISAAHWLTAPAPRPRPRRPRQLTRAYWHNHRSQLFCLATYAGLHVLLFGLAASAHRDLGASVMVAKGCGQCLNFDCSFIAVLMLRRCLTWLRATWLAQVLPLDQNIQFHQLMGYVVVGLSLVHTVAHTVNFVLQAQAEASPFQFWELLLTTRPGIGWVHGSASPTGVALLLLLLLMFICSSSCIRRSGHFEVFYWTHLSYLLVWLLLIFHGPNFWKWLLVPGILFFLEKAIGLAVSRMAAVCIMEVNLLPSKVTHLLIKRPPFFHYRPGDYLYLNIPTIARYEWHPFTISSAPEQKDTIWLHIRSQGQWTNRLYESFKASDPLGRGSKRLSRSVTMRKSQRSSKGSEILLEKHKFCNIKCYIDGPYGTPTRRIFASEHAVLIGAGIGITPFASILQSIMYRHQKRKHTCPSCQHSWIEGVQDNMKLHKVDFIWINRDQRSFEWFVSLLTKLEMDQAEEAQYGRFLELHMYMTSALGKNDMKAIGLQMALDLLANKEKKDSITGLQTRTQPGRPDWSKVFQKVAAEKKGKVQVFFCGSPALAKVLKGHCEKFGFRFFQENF

## CCOC(=O)CCN1C(=O)[C@H]2[C@H]3[C@H](O)[C@H](O)CC(=NOCc4ccccc4)[C@H]3CC[C@H]2C1=O
[1]
  z-score: 1.02 (inactive)
[2]
  composite z-score: 0.914
[3]
  z-score: 3.06 (inactive)
[4]
  z-score: 0.939 (inactive)
[5]
  z-score: -0.35 (inactive)
[6]
  z-score: 0.451 (inactive)
[7]
  z-score: -0.578
[8]
  z-score: -0.43 (inactive)
[9]
  z-score: 0.622 (inactive)
[10]
  z-score: 0.279

## O=C1[C@H]2[C@H]3[C@H](O)[C@H](O)CC(=NOC[C@@H](O)COCc4ccco4)[C@H]3CC[C@H]2C(=O)N1c1ccc(F)cc1F
[1]
  z-score: -0.575 (inactive)
[2]
  composite z-score: 0.153
[3]
  z-score: 1.12 (inactive)
[4]
  z-score: -0.479 (inactive)
[5]
  z-score: 0.679 (inactive)
[6]
  z-score: -1.14 (inactive)
[7]
  z-score: 1.69
[8]
  z-score: -0.249 (inactive)
[9]
  z-score: 0.498 (inactive)
[10]
  z-score: 1.09

## COc1cccc([C@H]2Oc3ccc(OC)cc3C(=NOC[C@@H](C)[C@H](OCc3ccccc3)C(C)C)[C@@H]2O)c1
[1]
  z-score: -1.25 (inactive)
[2]
  composite z-score: -0.0428
[3]
  z-score: 2.57 (inactive)
[4]
  z-score: 0.947 (inactive)
[5]
  z-score: 0.0083 (inactive)
[6]
  z-score: 0.612 (inactive)
[7]
  z-score: -0.891
[8]
  z-score: -0.364 (inactive)
[9]
  z-score: -2.1 (inactive)
[10]
  z-score: -1.97

## COC(=O)CC=C[C@@H](C)[C@@H](C=NO[C@@H]1O[C@H](COC(C)=O)[C@@H](OC(C)=O)[C@H](OC(C)=O)[C@H]1OC(C)=O)OC
[1]
  z-score: -0.477 (inactive)
[2]
  composite z-score: 0.142
[3]
  z-score: 0.683 (inactive)
[4]
  z-score: 0.547 (inactive)
[5]
  z-score: -0.193 (inactive)
[6]
  z-score: 0.416 (inactive)
[7]
  z-score: -0.474
[8]
  z-score: 1.26 (inactive)
[9]
  z-score: 0.729 (inactive)
[10]
  z-score: 0.688

## CCOC(=O)[C@H](CC(C)C)NC(=O)CCC1CC(OC(=O)NCc2cccc3ccccc23)CC2(CCCC(COC(=O)NCCOc3ccccc3)O2)O1 (stereo not given in full)
[1]
  z-score: 0.288 (inactive)
[2]
  composite z-score: -0.372
[3]
  z-score: -1.67 (inactive)
[4]
  z-score: -0.658 (inactive)
[5]
  z-score: -2.05 (inactive)
[6]
  z-score: -0.391 (inactive)
[7]
  z-score: -0.305
[8]
  z-score: 0.711 (inactive)
[9]
  z-score: 0.635 (inactive)
[10]
  z-score: 0.534

## CCOC(=O)[C@H](Cc1ccccc1)NC(=O)OC1CC(CCC2CC(CC)=NO2)OC2(CCCC(COC(=O)NCCC(C)C)O2)C1 (stereo not given in full)
[1]
  z-score: -0.0799 (inactive)
[2]
  composite z-score: -0.101
[3]
  z-score: 3.14 (inactive)
[4]
  z-score: -0.0787 (inactive)
[5]
  z-score: -0.648 (inactive)
[6]
  z-score: -0.39 (inactive)
[7]
  z-score: -0.459
[8]
  z-score: -0.405 (inactive)
[9]
  z-score: 0.109 (inactive)
[10]
  z-score: 1.04

## CC(C)CON=C1C[C@@H](O)[C@@H](O)[C@@H]2[C@@H]3C(=O)N(C(C)(C)C)C(=O)[C@@H]3CC[C@H]12
[1]
  z-score: 0.288 (inactive)
[2]
  composite z-score: -0.0162
[3]
  z-score: 0.221 (inactive)
[4]
  z-score: -0.239 (inactive)
[5]
  z-score: -0.814 (inactive)
[6]
  z-score: -0.089 (inactive)
[7]
  z-score: -0.382
[8]
  z-score: 1.47 (inactive)
[9]
  z-score: 0.594 (inactive)
[10]
  z-score: 0.325

## CO[C@@H]1COC(=O)CC=C[C@H](C)[C@H](OC)COC(=O)[C@H](C)NC(=O)CC=C[C@H]1C
[1]
  z-score: 0.525 (inactive)
[2]
  composite z-score: -0.012
[3]
  z-score: 0.0859 (inactive)
[4]
  z-score: 0.0159 (inactive)
[5]
  z-score: 0.704 (inactive)
[6]
  z-score: 0.107 (inactive)
[7]
  z-score: -0.0908
[8]
  z-score: -0.402 (inactive)
[9]
  z-score: -0.249 (inactive)
[10]
  z-score: -0.159

## Cc1ccc(S(=O)(=O)N[C@H]2COC(=O)CC=C[C@@H](C)COC(=O)CC=C[C@@H]2C)cc1
[1]
  z-score: 0.142 (inactive)
[2]
  composite z-score: -0.296
[3]
  z-score: 0.866 (inactive)
[4]
  z-score: -0.162 (inactive)
[5]
  z-score: -0.424 (inactive)
[6]
  z-score: -0.014 (inactive)
[7]
  z-score: -0.41
[8]
  z-score: 0.225 (inactive)
[9]
  z-score: 0.684 (inactive)
[10]
  z-score: 0.238

## CC=CC1=C(CO)C(=O)[C@@H]2O[C@@H]2C1=O
[1]
  z-score: 0.33 (inactive)
[2]
  composite z-score: -0.202
[3]
  z-score: -0.4 (inactive)
[4]
  z-score: -0.344 (inactive)
[5]
  z-score: -0.501 (inactive)
[6]
  z-score: -0.267 (inactive)
[7]
  z-score: -0.292
[8]
  z-score: 2.08 (inactive)
[9]
  z-score: -0.329 (inactive)
[10]
  z-score: 0.846

## CCOC(=O)[C@H](Cc1ccccc1)NC(=O)CCC1CC(OC(=O)NCCc2ccc(F)cc2)CC2(CCCC(COC(=O)NCCCN3CCCC3=O)O2)O1 (stereo not given in full)
[1]
  z-score: 0.141 (inactive)
[2]
  composite z-score: -0.105
[3]
  z-score: -1.36 (inactive)
[4]
  z-score: -0.861 (inactive)
[5]
  z-score: -0.0494 (inactive)
[6]
  z-score: -0.445 (inactive)
[7]
  z-score: 0.94
[8]
  z-score: -0.232 (inactive)
[9]
  z-score: 0.192 (inactive)
[10]
  z-score: -1.09

## C#CCCCON=C1[C@H]2CCn3c(=O)n(C)c(=O)n3[C@H]2[C@H](O)[C@@H]2O[C@H]12
[1]
  z-score: 0.117 (inactive)
[2]
  composite z-score: 0.126
[3]
  z-score: -0.611 (inactive)
[4]
  z-score: 0.147 (inactive)
[5]
  z-score: -0.354 (inactive)
[6]
  z-score: 0.0334 (inactive)
[7]
  z-score: -0.0228
[8]
  z-score: -0.0249 (inactive)
[9]
  z-score: -0.124 (inactive)
[10]
  z-score: 0.71

## COC(=O)C1=C(C)N(Cc2ccccc2)[C@]23O[C@](C(=O)OC)(C(=O)N2[C@@H]1c1ccccc1)C(C(=O)OC)=C3C(=O)OC
[1]
  z-score: 0.214 (inactive)
[2]
  composite z-score: 0.0774
[3]
  z-score: 2.05 (inactive)
[4]
  z-score: -0.468 (inactive)
[5]
  z-score: 0.323 (inactive)
[6]
  z-score: -1.52 (inactive)
[7]
  z-score: 2.22
[8]
  z-score: 0.826 (inactive)
[9]
  z-score: 0.109 (inactive)
[10]
  z-score: 2.03

— PubChem BioAssay
